These results are taken from PubChem BioAssay (NCATS).

SMILES strings stand for the structures. Records with an inconclusive call do not appear. The source made the active and inactive calls. Unless noted, calls follow the shape of the dose curve; as a rule, active = well fitted curve in the direction sought with a large enough effect; inconclusive = small, poorly fitted or top-dose-only effect, or another doubt; inactive = no such curve, though single readings can be large; an effect the other way counts as inactive or inconclusive.

Experiment [1] is described as follows: Cytometric Cell-Based qHTS for Inhibitors of the mTORC1 Signaling Pathway in MEF (Tsc2-/-, p53-/-) Cells (AID 2660).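 Also: percent of cells above a phospho-rpS6 to PI ratio cutoff in each well; series mostly up to about 38 µM.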 The procedure, abridged: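 Tsc2-/-, p53-/- MEFs (empty vector) exposed to compound 24 h at 37 C, fixed, stained with Alexa-488 anti-phospho-rpS6 Ser235/236 and propidium iodide. Acumen laser scanning; phospho-S6/PI ratio thresholded against 7.5 nM rapamycin, reported as % positive cells.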

The nature of experiment [2]: High Content Imaging Cell-Based qHTS for Inhibitors of the mTORC1 Signaling Pathway in MEF (Tsc2-/-, p53-/-) Cells (AID 2666).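 Also: percent of cells scored positive for phospho-rpS6 Ser235/236 immunostaining by imaging.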 In short, it runs like this:
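Phospho-rpS6 (Ser235/236) immunofluorescence, normalized and scored as % positive cells using rapamycin and DMSO controls, was read in empty-vector Tsc2-/-, p53-/- MEFs after 24 h compound exposure at 37 C; propidium iodide counted cells.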

Experiment [3] is described as follows: High Content Imaging Cell-Based qHTS for Inhibitors of the mTORC1 Signaling Pathway in MEF Cells (AID 2667).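 Also: Tsc2-/- p53-/- MEFs stably re-expressing wild-type Tsc2 exposed 24 h; series mostly up to about 38 µM.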 The procedure, abridged: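 WT MEFs (Tsc2-/-, p53-/- re-expressing Tsc2), in DMEM + 10% FBS, were treated with compound for 24 h at 37 C. Cells were then fixed and stained for phospho-rpS6 Ser235/236 with propidium iodide as cell count. Values are % positive cells, with thresholds set against rapamycin-treated cells.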

Experiment [4] can be described thus: Validation screen for small molecules that induce DNA re-replication in MCF 10A normal breast cells (AID 463097). Also: nearly all actives have a fitted effect of over 60% in size. Also: potency is read from the fitted curve at half-maximal effect. In short, it runs like this: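 DNA re-replication was detected as a rise in nuclei with elevated Hoechst fluorescence after a 48 hr compound exposure of MCF 10A cells at 37 C.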
Experiment [5] deals with Ubiquitin carboxyl-terminal hydrolase 2 (Homo sapiens) (UniProt O75604). As to the kind of experiment: qHTS Validation Assay for Inhibitors of Ubiquitin-specific Protease USP2a Using CHOP2 as the Reporter (AID 463106). The procedure, abridged:
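USP2 core (10 nM final) was preincubated with compound 30 min at RT in pH 8.0 Tris/CaCl2/beta-ME/CHAPS buffer. Ub-CHOP2 and reporter substrate (25 nM final each) were then added, with fluorescence (Ex 485/Em 531) read after 60 min. Data were normalized to NEM full inhibition and fitted to concentration-response curves.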

Experiment [6] addresses DNA polymerase III PolC-type (Bacillus subtilis (strain 168)) (UniProt P13267). As to the kind of experiment: qHTS Validation Assay for the Inhibitors of DNA Replication in Gram-Positive Bacteria (AID 485295).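 Also: reconstituted holoenzyme with PolC plus beta clamp SSB and primase; PicoGreen fluorescence of double-stranded DNA made on primed circular M13 template; series mostly up to about 57 µM.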 The procedure, abridged:
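Primed replication of single-stranded M13Gori by a four-protein B. subtilis holoenzyme is measured at room temperature. Double-stranded product is quantified by PicoGreen fluorescence after an EDTA stop; inhibition is scaled between DMSO and EDTA controls.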

The target in experiment [7] is Tumor susceptibility gene 101 protein (Homo sapiens) (UniProt Q99816). The experiment in a line: qHTS Validation Assay for Iinhibitors of HIV-1 Budding by Blocking the Interaction of PTAP/TSG101 (AID 485342; calls by dose curve). The procedure, abridged:
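Fluorescence anisotropy measured PTAP-Tsg101 interaction. Final concentrations were 10 uM protein domain and 50 nM labeled peptide, equilibrated 20 min at room temperature.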

A short description of experiment [8]: qHTS Validation Assay to Find Inhibitors of Chronic Active B-Cell Receptor Signaling (AID 485345; active = well fitted curve in the direction sought with a large enough effect in the main read-out, with a control signal flat, not every such curve was filed as active). The procedure, abridged: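 TMD8 ABC-DLBCL cells stably carrying doxycycline-inducible IkappaBalpha–green luciferase fusion plus unfused red luciferase; compounds 46 uM to 3 nM, 4 h at 37C with doxycycline. Corrected green/red luminescence ratio normalized to 10 uM MG-132 and basal cell wells; curves fitted.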

The target in experiment [9] is Beta-2 adrenergic receptor (Homo sapiens) (UniProt P07550). The experiment in a line: qHTS validation assay of beta-arrestin-biased ligands of beta2-adrenergic receptor (AID 485366). In short, it runs like this:
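Tango cells expressing recombinant beta2-AR and beta-arrestin with tTA-driven luciferase, in DMEM with 1% FBS. Compounds were titrated up to 46 microM for 18 hr at 37 degrees C. Luminescence was read 15 min after substrate; curves were fitted and class-assigned.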

Experiment [10] in a line: Quantitative high throughput screen for delayed death inhibitors of the malarial parasite plastid, 96 hour incubation (AID 488745).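 Also: luciferase-expressing P. falciparum in erythrocytes at 2% hematocrit and 0.1% parasitemia; series mostly up to about 29 µM; nearly all actives have a fitted effect of over 70% in size.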 The procedure, abridged:
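Growth of reporter-bearing P. falciparum in red cells is measured after 96 h with compound, covering two erythrocytic cycles. Luminescence from the integrated luciferase serves as the growth signal.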

Experiment [11] concerns the target Thioredoxin reductase 1, cytoplasmic (Rattus norvegicus) (UniProt O89049). The experiment in a line: qHTS Assay for Substrates of Mammalian Selenoprotein Thioredoxin Reductase 1 (TrxR1) (AID 488772).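 Also: NADPH fluorescence in the first read after selenite addition and not the 8 min delta; series mostly up to about 57 µM; a drop in NADPH fluorescence below the no-compound background marks a TrxR1 substrate.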 In short, it runs like this:
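Quantitative HTS in Tris-HCl buffer at pH 7.5 with EDTA and Tween-20, using rat TrxR1, 400 uM NADPH and 400 uM selenite (final). A fall in initial NADPH fluorescence relative to background marked substrate behaviour.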

Experiment [12] shares this target. The experiment in a line: qHTS Assay for Inhibitors of Mammalian Selenoprotein Thioredoxin Reductase 1 (TrxR1) (AID 488773).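 Also: drop in NADPH fluorescence over an 8 min run after selenite addition; series mostly up to about 57 µM; nearly all actives have a fitted effect of over 40% in size.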 As to conditions: Potency: inhibition. The procedure, abridged: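 Steps: enzyme (90 nM) plus NADPH (400 uM final), 5 min at ~22 deg C; compound added, 15 min; selenite (400 uM final) added; fluorescence followed for 8 min. Concentration-response curves derived from the normalized delta values.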

Experiment [13] addresses Flap endonuclease 1 (Homo sapiens) (UniProt P39748). The experiment in a line: qHTS Validation Assay for the Inhibitors of Human Flap endonuclease 1 (FEN1) (AID 488816). In short, it runs like this:
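Human FEN1 (10 nM) preincubated 15 min at room temperature with compounds, then flap DNA substrate added at 50 nM final. Fluorescence read at 0 and 15 min; concentration-response fitted with four-parameter Hill equation.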

Experiment [14] addresses M-phase phosphoprotein 8 (Homo sapiens) (UniProt Q99549). The experiment in a line: qHTS Validation Assay for Inhibitors for MPP8 Chromodomain Interactions with Methylated Histone Tails (AID 488949).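 Also: AlphaScreen signal from MPP8 chromodomain bound to biotinylated H3K9me3 peptide; top concentration of the series differs between compounds; nearly all actives have a fitted effect of over 55% in size.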 The procedure, abridged:
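Disruption of the preformed MPP8–trimethyl-H3K9 peptide complex (both 50 nM, 30 min, RT) is measured after 30 min compound exposure, using AlphaScreen proximity beads; aurintricarboxylic acid titration serves as plate control.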

Experiment [15] has as its target Chromobox protein homolog 1 (Homo sapiens) (UniProt P83916). The experiment in a line: qHTS Validation Assay for Inhibitors of HP1-beta Chromodomain Interactions with Methylated Histone Tails (AID 488953).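 Also: loss of AlphaScreen luminescence from HP1-beta binding biotinylated H3K9me3 peptide; series mostly up to about 110 µM; nearly all actives have a fitted effect of over 50% in size.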 The procedure, abridged:
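Measured as loss of AlphaScreen luminescence from streptavidin donor and nickel acceptor beads (10 ug/mL final) bridging HP1-beta and biotin-H3(1-18)K9me3, each 50 nM. Compounds met the preassembled complex for 30 min at RT.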

Experiment [16] has as its target Methanococcus maripaludis chaperonin (MmCpn) (UniProt Q6LX38). The experiment in a line: High-Throughput Screening for Modulators of Cytosolic Chaperonin Activity: MmCpn Primary Screen (AID 488978).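 Also: 50 nM MmCpn enzyme hydrolysing 30 µM ATP at 37 °C.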 In short, it runs like this:
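Measures ATPase turnover of the M. maripaludis chaperonin (50 nM final) against 30 uM ATP over 10 min at 37C, with compound added 5 min beforehand at room temperature. ADP is quantified by HTRF immunodetection.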

The nature of experiment [17]: Cytometry Cell-Based qHTS for Inhibitors of the mTORC1 Signaling Pathway in MEF cells (AID 2668).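 Also: Tsc2-/- p53-/- mouse embryonic fibroblasts stably re-expressing wild-type Tsc2; percent cells positive for phospho-rpS6 Ser235/236 relative to propidium iodide stain; series mostly up to about 38 µM.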 The procedure, abridged: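 Pathway inhibition in WT Tsc2-rescued Tsc2-/-, p53-/- MEFs is measured as the Alexa-488 phospho-rpS6 to propidium iodide intensity ratio after 24 hrs of compound at 37 degree Celsius. PI-stained cell number gives viability.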
For experiment [18], the target named is ATP-dependent 6-phosphofructokinase (Trypanosoma brucei brucei) (UniProt O15648). The experiment in a line: qHTS Validation Assay to Find Inhibitors of T. brucei phosphofructokinase (AID 485368). The procedure, abridged: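 Activity was read as ADP production by luminescence (ADP-Glo) after 45 min at room temperature. The enzyme was 1.25nM PFK in 0.1M TEA pH 8.0 with 0.5 mM F6P, 0.1mM ATP and 5 mM MgCl2. Compounds were titrated up to 57 uM and % activity normalized to no-enzyme and full-enzyme controls.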
ATP-dependent 6-phosphofructokinase (Trypanosoma brucei brucei), sequence (O15648 whole entry, looked up): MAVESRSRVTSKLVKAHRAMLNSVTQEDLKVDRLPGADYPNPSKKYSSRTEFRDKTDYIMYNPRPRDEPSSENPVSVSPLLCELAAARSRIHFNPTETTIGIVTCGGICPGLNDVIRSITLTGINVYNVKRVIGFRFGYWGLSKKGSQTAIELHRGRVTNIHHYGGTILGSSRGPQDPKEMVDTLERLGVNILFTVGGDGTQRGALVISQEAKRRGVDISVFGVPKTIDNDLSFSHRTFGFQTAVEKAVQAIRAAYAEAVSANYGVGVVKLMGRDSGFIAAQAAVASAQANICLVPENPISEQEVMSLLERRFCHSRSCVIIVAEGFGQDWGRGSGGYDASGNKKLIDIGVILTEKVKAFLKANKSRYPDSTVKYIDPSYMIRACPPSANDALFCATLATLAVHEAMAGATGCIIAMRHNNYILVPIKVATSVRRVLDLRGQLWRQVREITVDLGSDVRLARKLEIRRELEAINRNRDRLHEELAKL

Experiment [19] can be described thus: Quantitative high throughput screen for delayed death inhibitors of the malarial parasite plastid, 48 hour incubation (AID 488752). Also: nearly all actives have a fitted effect of over 65% in size. Also: potency is read from the fitted curve at half-maximal effect. The procedure, abridged:
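One parasite generation (48 h, 37 C, 5% CO2) of luciferase-reporter P. falciparum in erythrocytes is run with test compound; decreased luminescence indicates inhibited growth.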

Methanococcus maripaludis chaperonin (MmCpn), sequence (Q6LX38 1-543): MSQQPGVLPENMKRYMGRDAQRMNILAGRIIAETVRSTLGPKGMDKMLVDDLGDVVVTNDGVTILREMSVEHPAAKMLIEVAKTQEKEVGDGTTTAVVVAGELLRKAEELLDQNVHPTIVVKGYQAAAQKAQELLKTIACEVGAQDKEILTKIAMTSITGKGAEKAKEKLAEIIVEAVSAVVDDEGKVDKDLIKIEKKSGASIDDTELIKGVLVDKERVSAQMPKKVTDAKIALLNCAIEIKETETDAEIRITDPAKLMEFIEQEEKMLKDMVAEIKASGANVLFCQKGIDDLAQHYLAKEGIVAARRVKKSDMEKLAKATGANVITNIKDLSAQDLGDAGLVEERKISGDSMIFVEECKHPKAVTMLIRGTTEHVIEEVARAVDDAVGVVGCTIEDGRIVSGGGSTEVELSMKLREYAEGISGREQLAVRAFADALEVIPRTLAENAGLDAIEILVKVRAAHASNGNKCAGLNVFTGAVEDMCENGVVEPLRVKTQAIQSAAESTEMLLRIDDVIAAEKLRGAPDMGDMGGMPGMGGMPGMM
Beta-2 adrenergic receptor (Homo sapiens), sequence (P07550 whole entry, looked up): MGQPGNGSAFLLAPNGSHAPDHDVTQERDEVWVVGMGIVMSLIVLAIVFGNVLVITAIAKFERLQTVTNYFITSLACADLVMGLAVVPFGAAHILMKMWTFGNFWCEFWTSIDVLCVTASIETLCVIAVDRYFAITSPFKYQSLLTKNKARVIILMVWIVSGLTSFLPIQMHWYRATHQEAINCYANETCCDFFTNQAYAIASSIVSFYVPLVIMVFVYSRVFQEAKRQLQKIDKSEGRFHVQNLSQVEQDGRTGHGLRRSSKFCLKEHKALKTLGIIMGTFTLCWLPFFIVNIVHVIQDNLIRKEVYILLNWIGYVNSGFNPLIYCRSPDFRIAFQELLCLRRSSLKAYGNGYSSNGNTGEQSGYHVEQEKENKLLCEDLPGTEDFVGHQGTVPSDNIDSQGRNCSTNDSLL
Thioredoxin reductase 1, cytoplasmic (Rattus norvegicus), sequence (O89049 whole entry, looked up): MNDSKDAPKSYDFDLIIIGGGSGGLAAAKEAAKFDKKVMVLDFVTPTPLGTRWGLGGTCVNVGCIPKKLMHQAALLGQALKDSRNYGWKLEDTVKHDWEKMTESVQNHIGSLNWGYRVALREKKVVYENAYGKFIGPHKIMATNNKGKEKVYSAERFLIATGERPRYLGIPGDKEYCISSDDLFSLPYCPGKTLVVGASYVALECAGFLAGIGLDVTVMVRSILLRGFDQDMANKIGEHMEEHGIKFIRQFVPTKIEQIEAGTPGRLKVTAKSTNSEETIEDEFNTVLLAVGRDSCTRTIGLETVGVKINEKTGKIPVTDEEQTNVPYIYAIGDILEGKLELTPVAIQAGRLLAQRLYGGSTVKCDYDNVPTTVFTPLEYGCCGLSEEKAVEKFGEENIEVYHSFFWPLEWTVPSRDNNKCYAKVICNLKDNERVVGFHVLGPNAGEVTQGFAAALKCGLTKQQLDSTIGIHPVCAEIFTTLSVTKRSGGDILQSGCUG
Flap endonuclease 1 (Homo sapiens), sequence (P39748 whole entry, looked up): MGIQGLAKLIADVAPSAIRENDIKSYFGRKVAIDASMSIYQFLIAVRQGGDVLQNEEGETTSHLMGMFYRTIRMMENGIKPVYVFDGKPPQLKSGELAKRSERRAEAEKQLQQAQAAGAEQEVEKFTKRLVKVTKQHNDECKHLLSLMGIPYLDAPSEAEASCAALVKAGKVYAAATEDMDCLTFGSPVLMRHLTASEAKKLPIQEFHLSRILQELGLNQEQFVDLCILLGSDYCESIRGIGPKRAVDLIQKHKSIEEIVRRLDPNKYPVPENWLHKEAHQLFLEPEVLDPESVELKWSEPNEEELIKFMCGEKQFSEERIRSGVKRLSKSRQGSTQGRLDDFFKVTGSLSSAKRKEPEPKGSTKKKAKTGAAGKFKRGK
Tumor susceptibility gene 101 protein (Homo sapiens), sequence (Q99816 whole entry, looked up, the tested form may be a part): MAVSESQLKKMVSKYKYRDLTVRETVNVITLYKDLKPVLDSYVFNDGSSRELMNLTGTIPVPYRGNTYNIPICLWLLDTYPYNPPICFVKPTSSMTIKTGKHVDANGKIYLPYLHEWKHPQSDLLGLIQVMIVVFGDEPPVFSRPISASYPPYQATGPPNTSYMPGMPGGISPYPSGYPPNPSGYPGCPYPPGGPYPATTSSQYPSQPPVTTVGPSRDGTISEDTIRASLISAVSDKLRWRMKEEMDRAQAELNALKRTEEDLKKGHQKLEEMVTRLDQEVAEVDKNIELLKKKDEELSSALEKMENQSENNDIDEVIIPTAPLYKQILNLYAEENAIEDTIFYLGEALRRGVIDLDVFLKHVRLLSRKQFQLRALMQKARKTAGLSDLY
M-phase phosphoprotein 8 (Homo sapiens), sequence (Q99549 whole entry, looked up): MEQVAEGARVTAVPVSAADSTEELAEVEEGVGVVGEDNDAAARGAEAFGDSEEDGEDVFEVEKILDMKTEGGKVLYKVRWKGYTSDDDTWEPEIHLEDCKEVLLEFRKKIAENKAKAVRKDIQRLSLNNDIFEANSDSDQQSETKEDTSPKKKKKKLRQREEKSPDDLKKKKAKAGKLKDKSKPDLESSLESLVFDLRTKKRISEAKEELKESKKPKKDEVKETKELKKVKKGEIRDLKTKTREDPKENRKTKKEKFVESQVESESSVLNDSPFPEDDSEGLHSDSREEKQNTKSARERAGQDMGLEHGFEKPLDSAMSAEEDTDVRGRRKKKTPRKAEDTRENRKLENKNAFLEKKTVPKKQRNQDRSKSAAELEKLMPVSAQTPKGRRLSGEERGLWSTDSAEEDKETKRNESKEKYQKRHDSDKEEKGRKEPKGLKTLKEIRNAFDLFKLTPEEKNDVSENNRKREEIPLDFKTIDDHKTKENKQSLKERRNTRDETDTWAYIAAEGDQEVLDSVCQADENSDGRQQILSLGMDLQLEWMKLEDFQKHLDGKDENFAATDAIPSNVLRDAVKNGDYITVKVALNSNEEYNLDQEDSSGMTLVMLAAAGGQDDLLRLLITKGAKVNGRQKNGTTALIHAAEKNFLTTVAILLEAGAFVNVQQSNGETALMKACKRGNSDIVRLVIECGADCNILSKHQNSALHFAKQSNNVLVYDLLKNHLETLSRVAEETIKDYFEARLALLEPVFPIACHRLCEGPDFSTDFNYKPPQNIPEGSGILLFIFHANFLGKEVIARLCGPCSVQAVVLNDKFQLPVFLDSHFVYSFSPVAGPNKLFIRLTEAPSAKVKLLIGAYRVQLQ
Ubiquitin carboxyl-terminal hydrolase 2 (Homo sapiens), sequence (O75604 whole entry, looked up): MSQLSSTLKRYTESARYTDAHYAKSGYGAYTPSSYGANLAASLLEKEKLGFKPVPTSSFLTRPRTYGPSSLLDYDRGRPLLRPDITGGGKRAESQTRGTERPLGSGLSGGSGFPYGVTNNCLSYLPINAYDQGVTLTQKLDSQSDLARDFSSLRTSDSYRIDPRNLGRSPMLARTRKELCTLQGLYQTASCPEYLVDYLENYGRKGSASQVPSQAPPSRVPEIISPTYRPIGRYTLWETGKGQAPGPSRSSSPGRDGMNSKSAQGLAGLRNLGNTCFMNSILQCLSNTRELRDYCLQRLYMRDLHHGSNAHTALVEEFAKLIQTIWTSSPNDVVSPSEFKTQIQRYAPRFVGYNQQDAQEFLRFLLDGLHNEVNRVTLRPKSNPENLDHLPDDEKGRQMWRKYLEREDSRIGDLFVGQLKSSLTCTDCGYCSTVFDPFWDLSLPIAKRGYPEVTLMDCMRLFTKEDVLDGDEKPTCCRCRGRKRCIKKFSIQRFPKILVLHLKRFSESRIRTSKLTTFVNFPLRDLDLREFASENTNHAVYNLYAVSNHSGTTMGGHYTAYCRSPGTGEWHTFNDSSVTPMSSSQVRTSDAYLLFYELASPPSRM
Chromobox protein homolog 1 (Homo sapiens), sequence (P83916 whole entry, looked up): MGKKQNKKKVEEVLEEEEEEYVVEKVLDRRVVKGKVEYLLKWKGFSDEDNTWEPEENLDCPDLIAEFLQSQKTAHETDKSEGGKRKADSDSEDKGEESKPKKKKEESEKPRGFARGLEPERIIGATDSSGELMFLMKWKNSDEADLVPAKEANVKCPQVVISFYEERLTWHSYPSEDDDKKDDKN

Turning to `O=c1cc(-c2ccccc2)[nH]c2nc(Cl)ccc12`, the outcome in [1], in [7], in experiment [8], in [9], in experiment [11] and in experiment [16] was inactive. In addition, the Potency result in [2], in experiment [3], in experiment [5], in [6], in experiment [10] and in experiment [12] was “inactive” each time. Also, the Potency result in [13], in experiment [14] and in [15] was “inactive” throughout. Also, the Potency in experiment [4] is 6.31 µM (active).
Turning to `C[C@]12C=CC(=O)C=C1CC[C@@H]1C2=CC[C@]2(C)[C@@H](C(=O)CN3CCN(c4cc(N5CCCC5)nc(N5CCCC5)n4)CC3)CC[C@@H]12`, the compound was called inactive in experiment [1], in experiment [7] and in experiment [16]. Besides, the Potency result in experiment [2], in [3], in experiment [17], in experiment [5], in [6] and in [13] was “inactive” throughout.
In the case of `CC(C)(C)c1ccc(/C=C/C(=O)Nc2ccc3c(c2)OCCO3)cc1`, the result in [1], in [7], in [9], in experiment [11] and in experiment [16] was inactive. Further, the Potency entry in experiment [2], in experiment [3], in experiment [5], in experiment [6], in experiment [18] and in [12] was “inactive” each time. The Potency entry in [13] and in [14] was “inactive” each time.
As for `CN1CCN(c2nc3cc(C(F)(F)F)ccc3n3cccc23)CC1`, the outcome in experiment [1], in [7], in experiment [9] and in experiment [11] was inactive. For the same compound, the Potency entry in [2], in experiment [3], in [17], in experiment [5], in experiment [6] and in experiment [12] was “inactive” each time. In addition, the Potency result in experiment [13] and in experiment [14] was “inactive” throughout. For the same compound, in experiment [19], the Potency is 8.28 µM (active).
With `COc1ccc(CCN(C)CCc2ccc(OC)c(OC)c2)cc1OC`, the call in [1], in experiment [7], in [8], in [9], in [11] and in [16] was inactive. For the same compound, the Potency entry in experiment [2], in experiment [17], in [4], in experiment [5], in experiment [6] and in experiment [18] was “inactive” throughout. The Potency entry in experiment [10], in [19], in experiment [12], in experiment [13], in experiment [14] and in [15] was “inactive” in each case.
For the compound `OC[C@H]1O[C@H](n2cnc3c(N[C@H]4CCC[C@@H]4O)ncnc32)[C@H](O)[C@@H]1O`, the call in experiment [1], in experiment [7], in [9] and in experiment [16] was inactive. For the same compound, the Potency result in experiment [2], in experiment [3], in [17], in [5], in [6] and in experiment [12] was “inactive” in each case. Also, the Potency entry in experiment [13], in [14] and in [15] was “inactive” each time.
In the case of `N[C@H](C(=O)O)[C@H]1C[C@@H]1C(=O)O`, the compound was classed as inactive in experiment [1], in experiment [7], in experiment [8], in experiment [9], in experiment [11] and in experiment [16]. Moreover, the Potency result in experiment [2], in experiment [17], in experiment [4], in experiment [5], in experiment [6] and in experiment [18] was “inactive” throughout. For the same compound, the Potency result in experiment [10], in experiment [19], in experiment [12], in experiment [13], in experiment [14] and in experiment [15] was “inactive” in each case.
For the compound `Oc1ccc(/C=C/c2ccc(/C=C/c3ccc(O)cc3)c(Br)c2)cc1`, the compound was classed as inactive in experiment [1], in experiment [7], in experiment [9], in experiment [11] and in [16]. Besides, the Potency entry in [2], in experiment [3], in [5], in [6], in [13] and in experiment [14] was “inactive” throughout.
For `C=CCN1CCc2cc(O)c(O)cc2C(c2ccccc2)C1` (stereo unspecified), the compound was called inactive in experiment [1], in experiment [7], in experiment [8], in experiment [9], in experiment [11] and in experiment [16]. Moreover, the Potency entry in experiment [2], in experiment [3], in experiment [4], in [5], in experiment [6] and in [18] was “inactive” each time. The Potency entry in experiment [12], in [13] and in experiment [14] was “inactive” in each case.
